Data: PubChem BioAssay AID651820 (National Center for Advancing Translational Sciences (NCATS), 2012)
Out of some 340,000 compounds screened, about 12,000 (3.5%) were called active. Inconclusive results (about 18%) are left out. This is one part of a sample in which actives are shown more often than they occur. Values without a mark were called inactive. Calls come from the whole dose curve; as a rule, active = well fitted inhibition curve with a large enough effect; inconclusive = small, poorly fitted or top-dose-only effect, or another doubt; inactive = no such curve, though single readings can be large or run the other way.

assay: qHTS Assay for Inhibitors of Hepatitis C Virus (HCV); settings: Huh7.5.1 HCVcc-Cre infection, luciferase reporter, 44 h; series mostly up to 41.8 µM; activity change, negative = inhibition: at the top concentration
Source text: Hepatitis C virus (HCV) infects about 200 million people in the world. Many infected people progress to chronic liver disease including cirrhosis with a risk of developing liver cancer. To date, there is no effective vaccine for hepatitis C. Current therapy based on interferon is only effective in about half of the patients and is associated with significant adverse effects. The fraction of people with HCV who can complete a successful treatment is estimated to be no more than 10 percent. Recent development of direct-acting antivirals against HCV, such as protease and polymerase inhibitors, is promising but still requires combination with peginterferon and ribavirin for maximal efficacy. In addition, these agents are associated with high rate of resistance and many have significant side effects. Due to the lack of a culture system for infectious HCV, the search for new HCV drugs has been greatly hampered. […] High-throughput screening (HTS) with an infectious HCV system would cover the complete spectrum of potentially druggable targets in all stages of HCV lifecycle, and would have more biological relevance than other cell-based assays. Moreover, targeting several key processes in the viral life cycle may not only increase antiviral efficacy; more importantly, it may also reduce the capacity of the virus to develop resistance to the compound. The goal of this project is to identify novel HCV inhibitors as new therapies for hepatitis C, using a highly sensitive and specific assay platform which is based on a HCV infectious cell culture system established in the laboratory and adapted for high-throughput HCV drug screen. NIH Chemical Genomics Center [NCGC] NIH Molecular Libraries Probe Centers Network [MLPCN] MLPCN Grant: MH095511 Assay Submitter (PI): Jake Liang, NIDDK
The assay will start with plating 1,000 cells/well in 3 µL volume and culture for 4 h. Then 23 nL of compounds from the library collection will be added to each well, followed by adding 2.5 µL of HCVcc-Cre virus (~ 0.5 moi) and further cultured for 44 h before the luciferase assay. A volume of 4.5 µL luciferase substrates will be added to each well and the plates will be incubated at room temperature for 15 min. and then read for 15 sec. for the luciferase activity
% is set by controls: 0 for no effect and ±100 for the full control effect.

Structure (SMILES) | activity change, negative = inhibition | Potency
CCOC(=O)c1cc(-c2ccccc2C)n(Cc2cc(C)no2)n1 | -15.8% | 
O=C(CN1CCN(C2CCS(=O)(=O)C2)CC1)N1N=C(c2ccc(Cl)cc2)CC1c1ccco1 (stereo not given) | -27.2% | 
O=C(Nc1ccon1)c1nc[nH]c1C(=O)NCc1ccccc1 | -2.4% | 
O=C(O)c1ccccc1N=N/C(=N/Nc1cc(S(=O)(=O)O)ccc1O)c1ccccc1 | 3.51% | 
O=c1[nH]c(N2CCN(Cc3ccc4c(c3)OCO4)CC2)nc2c1CCCC2 | 2.31% | 
Cc1ccc(S(=O)(=O)N2CCN(C(=O)COC(=O)/C=C/c3cccc(Cl)c3)CC2)c(C)c1 | -24.1% | 
O=C(CNC(=O)c1cc(S(=O)(=O)N2CCOCC2)ccc1N1CCCC1)Nc1ccc(F)c(F)c1 | 5.03% | 
Cn1c(Nc2cccc(Cl)c2)nc2ccccc21 | -15.3% | 
COc1nc(NC2CCCCC2)nc(N2CCCCCC2)n1 | -16.6% | 
C/C(=N\NC(=O)Cc1ccc(Br)cc1)c1cccnc1 | 11% | 
CCOc1ccc2nc(N(CCCN(C)C)C(=O)c3ccc(C(=O)c4ccccc4)cc3)sc2c1 | -29.8% | 
COC(=O)c1c(-c2ccsc2)oc2ccc(-c3cc(OC)c(OC)c(OC)c3)cc12 |  | 12.6 µM (active)
COc1ccc(C2C3=C(CCCC3=O)N(CC(=O)O)C3=C2C(=O)CCC3)cc1 | 13.3% | 
Cc1oc2c(c1C(=O)N1CCOCC1)C(=O)c1ccccc1C2=O |  | 5.62 µM (active)
COc1ccccc1C(=O)COC(=O)COc1ccc(C#N)cc1 | 12.2% | 
c1ccc(Nc2nc(N3CCOCC3)c3ccccc3n2)cc1 |  | 11.2 µM (active)
CN(CC(=O)Nc1ccc(Cl)c(C(F)(F)F)c1)C(=O)CCC(=O)c1ccccc1 |  | 11.2 µM (active)
COc1ccc(C)cc1NC(=O)CN1c2cccc3cccc(c23)S1(=O)=O | -27% | 
Cc1ccc(/C=C/C(=O)OCC(=O)Nc2cccnc2Cl)cc1 | -7.92% | 
O=C(NCc1ccccc1Cl)C1CCCO1 (stereo not given) | 18.6% | 
O=C(Cc1ccc(NC(=O)C2CCCN(C(=O)C3CCCCC3)C2)cc1)Nc1cccc(C(=O)N2CCCCC2)c1 (stereo not given) | -22.8% [at 8.37 µM] | 
Clc1ccc2c(c1)C1=C(C(c3ccncc3)O2)C(c2ccc(Br)cc2)n2ncnc2N1 (stereo not given) |  | 12.6 µM (active)
O=C(Nc1ccc(NC(=O)c2ccccc2F)cc1)c1ccccc1F | 4.39% | 
O=C(NN=Cc1ccccc1O)NN=Cc1ccccc1O |  | 5.01 µM (active)
COc1ccccc1C(=O)Nc1ccc(OCC(=O)N2CCCCC2)cc1 | 9.06% | 

Structure (SMILES) | activity change, negative = inhibition | Potency
CC(=O)N(C)c1ccc(NC(=O)Nc2cccc3ccccc23)cc1 |  | 12.6 µM (active)
CN(CC(=O)NCc1cccnc1)S(=O)(=O)c1cc(Cl)ccc1Cl | -1.4% | 
COc1ccc(/C=C(\NC(=O)c2ccccc2)C(=O)NCCN2CCOCC2)cc1OC | 11.8% | 
COc1ccc(C(=NN)c2ccc(OC)cc2)cc1 | 1.54% | 
CN(C)S(=O)(=O)c1ccc(N2CCCC2)c(C(=O)Nc2ccc(Br)cc2F)c1 | -2.12% | 
O=C(NC1=CC(=O)c2ccccc2C1=O)c1ccccc1 |  | 6.31 µM (active)
O=C(CSc1c2c(nc3ccc(Cl)cc13)CCCC2)NCc1ccco1 | -25.9% | 
O=C(NCC1CCCCC1)c1cc(S(=O)(=O)N2CCCCC2)ccc1N1CCOCC1 | 6.19% | 
O=C(CC1Sc2ccccc2NC1=O)NNc1ccc(Cl)c(Cl)c1 (stereo not given) | -2.07% | 
CC1(C)C=Cc2c(ccc3c2OC[C@@H](c2ccc(O)cc2O)C3)O1 | -7.33% | 
O=C(COC(=O)c1ccc([N+](=O)[O-])o1)NC12CC3CC(CC(C3)C1)C2 | 7.78% | 
COc1cc(CC(=O)NCc2cccs2)cc(OC)c1OC | 14.3% | 
NS(=O)(=O)c1cccnc1Nc1cccc(Cl)c1 | -3.49% | 
COc1ccc(-c2cc3ncccc3cn2)cc1 | -19.5% | 
COc1cc(/C=C/C(=O)OCC(=O)N2CCOCC2)ccc1OCC#N | 3.73% | 
O=C(CC(O)(C(F)(F)F)C(F)(F)F)Nc1ccc(Cl)c(Cl)c1 |  | 5.01 µM (active)
CSCCC(NC(=O)COc1ccccc1)C(=O)N(C)CC(=O)Nc1ccc(C)cc1 (stereo not given) | -7.96% | 
Cc1ccc(Nc2nc(CSc3nnc(-c4ccncc4)n3-c3ccccc3C)cs2)cc1 |  | 10 µM (active)
CCOC(=O)CC1COCCN1C(=O)c1cc(COc2ccc(F)c(F)c2)on1 (stereo not given) | -11.4% | 
O=C(Nc1ccc(N2CCOCC2)cc1)c1ccc2c(c1)OCO2 | -29.1% | 
CN(C(=O)CSc1nnc(C2CC2)n1C)C1CCCc2ccccc21 (stereo not given) | 14.8% | 
Cn1c(CC(=O)NNC(=O)c2ccccc2F)nc2ccccc21 | 8.68% | 
COc1ccc(CCC(=O)N2CCN(S(=O)(=O)c3ccc(OC)cc3)CC2)cc1 | -8.57% | 
COC(=O)COc1ccc(S(=O)(=O)Nc2ccc(NC(C)=O)cc2)cc1 | 0.696% | 
COc1ccccc1OCCNC(=O)c1cc([N+](=O)[O-])cc([N+](=O)[O-])c1 | 10.3% | 
